We go through 85 molecules from PubChem BioAssay AID624137 (Broad Institute, 2012).

Each structure is given as a SMILES string. Hit rate of the full screen: of about 31,000 compounds, about 360 (1.2%) were called active. This is one part of a sample in which actives are shown more often than they occur. How the calls were made is not given here.

DNA-binding protein inhibitor ID-4 (Homo sapiens), sequence (P47928 whole entry, looked up): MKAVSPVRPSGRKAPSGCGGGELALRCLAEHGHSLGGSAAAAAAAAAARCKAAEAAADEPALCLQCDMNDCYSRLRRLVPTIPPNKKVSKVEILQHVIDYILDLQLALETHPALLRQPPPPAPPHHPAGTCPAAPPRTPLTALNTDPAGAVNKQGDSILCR

This test addresses DNA-binding protein inhibitor ID-4 (Homo sapiens) (UniProt P47928). The experiment in a line: PubChem AID 624137.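 Further: a binder raises fluorescence above local background on the spot.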 The following applies: small molecule microarray, Flag-ID4 binding, fluorescence F/B.
`O=C(C[C@@H]1C=C[C@@H](NC(=O)c2cccnc2)[C@H](CO)O1)NCCN1CCCCC1`: the outcome was inactive.
With `CC(C)NC(=O)N(C)C[C@@H]1Oc2ncc(C#CC3CC3)cc2C(=O)N([C@@H](C)CO)C[C@H]1C`, the call was inactive.
`CC(C)NC(=O)N(C)C[C@H]1Oc2ncc(C#CC3CC3)cc2C(=O)N([C@H](C)CO)C[C@@H]1C`: the result was inactive.
As for `C[C@H](CO)N1C[C@H](C)[C@@H](CN(C)C(=O)C2CC2)Oc2ncc(-c3cccc(F)c3)cc2C1=O`, the entry is “inactive”; as for `C[C@H](CO)N1C[C@H](C)[C@H](CN(C)C(=O)c2ccccc2)OCCCC[C@H](C)Oc2ccc(NS(C)(=O)=O)cc2C1=O`, “inactive”.
For `C[C@@H]1CN([C@H](C)CO)C(=O)c2cc(-c3ccc(C#N)cc3)cnc2O[C@@H]1CN(C)CC1CC1`, the call was inactive.
As for `O=C(CN1CCCC1)Nc1sc2c(c1C(=O)Nc1ccccc1)CCCC2`, the molecule was classed as inactive.
For `C[C@H]1CN([C@@H](C)CO)C(=O)c2cc(Br)cnc2O[C@@H]1CN(C)C(=O)c1ccccc1F`, the call was inactive.
Turning to `CN(C)C(=O)C[C@H]1C[C@@H]2c3cc(NC(=O)CC4CC4)ccc3O[C@@H]2[C@@H](CO)O1`, the outcome was inactive.
As for `CC(C)CC#Cc1cnc2c(c1)C(=O)N([C@H](C)CO)C[C@H](C)[C@@H](CN(C)Cc1ccccc1)O2`, the entry is “inactive”; as for `O=C(CCN1CCCCC1)N[C@@H]1C=C[C@@H](CC(=O)N2CCC(Cc3ccccc3)CC2)O[C@H]1CO`, “inactive”; as for `CC(=O)N(C)C[C@@H]1Oc2ncc(C#CCc3ccccc3)cc2C(=O)N([C@H](C)CO)C[C@H]1C`, “inactive”.
Turning to `C[C@@H]1CN([C@H](C)CO)S(=O)(=O)c2ccc(-c3ccccc3)cc2O[C@@H]1CN(C)CC1CC1`, the molecule was called inactive.
As for `Cc1cc2oc(C(=O)Nc3sc4c(c3C(=O)NCc3ccco3)CCC4)c(C)c2cc1C`, the result was active.
With `Cc1ccc(S(=O)(=O)CCN2CCC(C(F)(F)F)CC2)cc1`, the molecule was classed as inactive.
Regarding `CN1CCN(C(=O)C[C@H]2CC[C@@H](NC(=O)c3ccc4c(c3)OCO4)[C@H](CO)O2)CC1`, the call was inactive.
Regarding `COc1ccccc1-c1cnc2c(c1)C(=O)N([C@@H](C)CO)C[C@@H](C)[C@H](CN(C)Cc1cccnc1)O2`, the call was inactive.
As for `C[C@@H]1CN([C@@H](C)CO)C(=O)Cc2cc(NC(=O)Cc3ccccc3)ccc2O[C@H]1CN(C)Cc1ccc(C(=O)O)cc1`, the call was active.
As for `C[C@H](CO)N1C[C@H](C)[C@@H](CN(C)C(=O)c2cnccn2)Oc2ncc(-c3ccccc3F)cc2C1=O`, the entry is “inactive”.
Then `O=C(C[C@H]1C=C[C@@H](NC(=O)C2CC2)[C@H](CO)O1)NCC1CC1`, with “inactive”.
Turning to `C[C@H](CO)N1C[C@H](C)[C@H](CN(C)C)Oc2cc(C#CC3CC3)ccc2S1(=O)=O`, the outcome was inactive.
On to `CO[C@@H](CN(C)C(=O)c1cnccn1)[C@@H](C)CN([C@@H](C)CO)S(=O)(=O)c1ccc(F)cc1`, for which the outcome was inactive.
Then `Cc1cc(C)c(OCC(=O)Nc2cccnc2)c(Br)c1`, with “inactive”; and `C/C=C/c1cnc2c(c1)C(=O)N([C@@H](C)CO)C[C@@H](C)[C@@H](CN(C)S(=O)(=O)c1ccccc1F)O2`, with “inactive”; and `O=C(C[C@@H]1CC[C@@H](NC(=O)C2CC2)[C@@H](CO)O1)NCc1ccccc1Cl`, with “inactive”.
Take `COC(=O)C[C@H]1CC[C@H](NC(=O)c2ccccc2)[C@@H](CO)O1`: the outcome was inactive.
Then `CCC(=O)N(C)C[C@H]1Oc2cc(/C=C/c3ccccc3)ccc2S(=O)(=O)N([C@H](C)CO)C[C@H]1C`, with “inactive”; and `CC(=O)N(C)C[C@H]1Oc2cc(C#Cc3ccccc3F)ccc2S(=O)(=O)N([C@H](C)CO)C[C@@H]1C`, with “inactive”; and `COc1ccc(CNC(=O)C[C@@H]2C=C[C@@H](NC(=O)c3ccc4c(c3)OCO4)[C@@H](CO)O2)cc1`, with “inactive”.
In the case of `COC(=O)c1ccccc1NC(=O)CN(c1ccc2c(c1)OCCO2)S(C)(=O)=O`, the result was inactive.
For `CN(C)C(=O)C[C@H]1CC[C@@H](NC(=O)C2CC2)[C@@H](CO)O1`, the result was inactive.
Consider `COc1ccc(CN(C)C[C@@H]2Oc3ccc(NC(=O)Nc4ccc(OC)cc4)cc3CC(=O)N([C@H](C)CO)C[C@H]2C)cc1`, for which the call was inactive.
With `O=C(CSc1nccc(=O)[nH]1)Nc1cccc(Br)c1`, the molecule was called inactive.
With `CCCNC(=O)C[C@@H]1C[C@@H]2c3cc(N(C)C)ccc3O[C@@H]2[C@H](CO)O1`, the molecule was called inactive.
As for `O=C(C[C@@H]1CC[C@H](NC(=O)C2CCC2)[C@@H](CO)O1)NC1CCCCC1`, the entry is “inactive”; as for `O=C(C[C@@H]1C=C[C@@H](NC(=O)C2CCC2)[C@H](CO)O1)NCC1CC1`, “inactive”.
With `O=C(C[C@@H]1C=C[C@@H](NC(=O)Nc2cccc(F)c2)[C@H](CO)O1)NCC1CCCCC1`, the molecule was classed as inactive.
Then `O=C(C[C@@H]1C[C@@H]2c3cc(NS(=O)(=O)c4ccc(F)cc4)ccc3O[C@@H]2[C@@H](CO)O1)N1CCOCC1`, with “inactive”; and `O=[N+]([O-])c1ccccc1/C=C/CN1CCC(O)CC1`, with “active”.
Then `C[C@@H]1CN([C@H](C)CO)C(=O)c2cc(C#CCC3CCCC3)cnc2O[C@H]1CN(C)C(=O)c1cnccn1`, with “inactive”.
Regarding `CCC(=O)N(C)C[C@H]1Oc2ncc(-c3ccc(C)cc3)cc2C(=O)N([C@@H](C)CO)C[C@@H]1C`, the call was inactive.
As for `CCCN(C)C[C@@H]1Oc2cc(-c3cccc(C#N)c3)ccc2S(=O)(=O)N([C@@H](C)CO)C[C@@H]1C`, the outcome was inactive.
In the case of `CC(C)C#Cc1cnc2c(c1)C(=O)N([C@H](C)CO)C[C@@H](C)[C@H](CN(C)Cc1ccccc1)O2`, the molecule was classed as inactive.
Turning to `C[C@@H]1CN([C@@H](C)CO)C(=O)Cc2cc(NC(=O)CCC(F)(F)F)ccc2O[C@@H]1CN(C)C(=O)Nc1cccc2ccccc12`, the outcome was inactive.
Then `CN1CCN(CC(=O)Nc2sc3c(c2C#N)CCC(C(C)(C)C)C3)CC1` (stereo not given), with “inactive”.
Then `Cc1ccccc1NS(=O)(=O)c1cccc(C(=O)Nc2ccccc2[N+](=O)[O-])c1`, with “inactive”; and `C[C@H]1CN([C@@H](C)CO)C(=O)c2cc(C#Cc3ccccc3F)cnc2O[C@H]1CN(C)C`, with “inactive”; and `CCCC#Cc1ccc2c(c1)O[C@@H](CN(C)S(=O)(=O)c1cccc(OC)c1)[C@H](C)CN([C@@H](C)CO)S2(=O)=O`, with “inactive”.
Turning to `CNC[C@H]1Oc2ncc(-c3ccccc3F)cc2C(=O)N([C@H](C)CO)C[C@H]1C`, the call was inactive.
Regarding `COc1ccccc1-c1cnc2c(c1)C(=O)N([C@H](C)CO)C[C@@H](C)[C@@H](CN(C)Cc1ccncc1)O2`, the result was inactive.
As to `COC(=O)Cc1csc(Nc2c(C)n(C)n(-c3ccccc3)c2=O)n1`, the result was inactive.
Regarding `O=C(C[C@@H]1C=C[C@@H](NC(=O)c2ccccn2)[C@@H](CO)O1)NCc1cc(F)cc(F)c1`, the call was inactive.
In the case of `CC(C)NC(=O)N(C)C[C@@H]1Oc2c(cccc2N(C)C)C(=O)N([C@@H](C)CO)C[C@H]1C`, the molecule was classed as active.
Take `CC(C)C#Cc1ccc2c(c1)O[C@H](CN(C)Cc1ccccc1)[C@H](C)CN([C@@H](C)CO)S2(=O)=O`: the molecule was called inactive.
Turning to `O=C(C[C@@H]1C=C[C@H](NC(=O)Nc2ccccc2F)[C@H](CO)O1)NCc1ccc(F)cc1`, the outcome was inactive.
As for `C[C@@H]1CN([C@@H](C)CO)C(=O)c2cc(C3=CCCC3)cnc2O[C@H]1CN(C)Cc1ccccc1F`, the molecule was called inactive.
`COc1cccc(/C=C(\C#N)C(=O)Nc2c(C)n(C)n(-c3ccccc3)c2=O)c1`: the molecule was called inactive.
In the case of `C[C@H]1CN([C@@H](C)CO)C(=O)c2cc(C3=CCCC3)cnc2O[C@@H]1CN(C)Cc1cccnc1`, the call was inactive.
As for `CC(C)NC(=O)N(C)C[C@H]1Oc2cc(-c3cncnc3)ccc2S(=O)(=O)N([C@@H](C)CO)C[C@H]1C`, the entry is “inactive”.
In the case of `C[C@@H]1CN([C@@H](C)CO)C(=O)c2cc(-c3ccccc3F)cnc2O[C@@H]1CN(C)Cc1cccc(F)c1`, the call was inactive.
Regarding `COc1ccc(CN(C)C[C@@H]2Oc3ccc(NC(=O)Nc4ccc5c(c4)OCO5)cc3CC(=O)N([C@H](C)CO)C[C@H]2C)cc1`, the call was active.
With `C[C@H](CO)N1C[C@H](C)[C@H](CN(C)C(=O)Nc2ccc(F)cc2)Oc2ccc(NC(=O)Cc3cn(C)c4ccccc34)cc2CC1=O`, the molecule was called active.
Consider `CC(C)c1cn(CC[C@@H]2CC[C@@H](NC(=O)C3CCC3)[C@@H](CO)O2)nn1`, for which the call was inactive.
As for `C[C@H](CO)N1C[C@H](C)[C@H](CN(C)C(=O)c2ccncc2)Oc2cc(C#CC3(O)CCCC3)ccc2S1(=O)=O`, the entry is “inactive”; as for `Cc1cccc(NC(=O)CSc2nnc(-c3ccccc3)n2C2CCCCC2)c1C`, “inactive”.
Regarding `CCCN(C)C[C@@H]1Oc2ncc(-c3ccccc3F)cc2C(=O)N([C@@H](C)CO)C[C@@H]1C`, the outcome was inactive.
With `CC(C)CC#Cc1cnc2c(c1)C(=O)N([C@H](C)CO)C[C@H](C)[C@@H](CN(C)Cc1ccccc1C(=O)O)O2`, the molecule was called inactive.
Regarding `C[C@H](CO)N1C[C@H](C)[C@H](CN(C)Cc2ccncc2)Oc2ccc(NC(=O)Cc3cn(C)c4ccccc34)cc2CC1=O`, the molecule was called inactive.
Consider `C[C@@H]1CN([C@H](C)CO)C(=O)c2cc(C#CC3CCCC3)cnc2O[C@H]1CN(C)C(=O)C1CC1`, for which the molecule was called inactive.
Then `C[C@H]1CN([C@@H](C)CO)S(=O)(=O)c2ccc(C3=CCCC3)cc2O[C@H]1CN(C)Cc1cccc(C(=O)O)c1`, with “inactive”.
Then `CCCN(C)C[C@@H]1Oc2cc(C#CC3CCCCC3)ccc2S(=O)(=O)N([C@@H](C)CO)C[C@@H]1C`, with “inactive”; and `C[C@@H]1CN([C@H](C)CO)C(=O)c2cc(C#CC3CC3)cnc2O[C@H]1CN(C)C(=O)CC1CC1`, with “inactive”.
Then `COc1ccccc1S(=O)(=O)N[C@@H]1C=C[C@H](CC(=O)N2CCOCC2)O[C@@H]1CO`, with “inactive”.
Take `C[C@@H]1CN([C@@H](C)CO)S(=O)(=O)c2ccc(C#CCC3CCCC3)cc2O[C@@H]1CN(C)C`: the molecule was called inactive.
Turning to `Cc1ccccc1-c1cnc2c(c1)C(=O)N([C@@H](C)CO)C[C@@H](C)[C@@H](CN(C)CC1CCOCC1)O2`, the call was inactive.
For the molecule `C[C@@H](O)C#Cc1cnc2c(c1)C(=O)N([C@@H](C)CO)C[C@H](C)[C@@H](CN(C)CC1CCCCC1)O2`, the outcome was inactive.
As for `COc1ccccc1-c1ccc2c(c1)O[C@H](CN(C)C(=O)c1cccnc1)[C@H](C)CN([C@@H](C)CO)S2(=O)=O`, the entry is “inactive”; as for `CO[C@H](CN(C)S(=O)(=O)c1ccc(C)cc1)[C@@H](C)CN(Cc1ccccc1Cl)[C@@H](C)CO`, “inactive”.
Regarding `CO[C@@H](CN(C)S(=O)(=O)c1ccc(F)cc1)[C@H](C)CN(C(=O)Nc1ccccc1F)[C@@H](C)CO`, the outcome was inactive.
Regarding `C[C@H](CO)N1C[C@H](C)[C@H](CN(C)C(=O)c2cccnc2)Oc2ncc(C3=CCCC3)cc2C1=O`, the molecule was classed as inactive.
On to `O=C(N[C@@H]1CC[C@@H](CC(=O)N2CCc3ccccc3C2)O[C@H]1CO)C1CCC1`, for which the result was inactive.
For `O=C(c1cccc(S(=O)(=O)N2CCOCC2)c1)N(Cc1ccccc1)c1ccccn1`, the molecule was classed as inactive.
Then `C[C@@H]1CN([C@@H](C)CO)S(=O)(=O)c2ccc(C#CCN(C)C)cc2O[C@@H]1CN(C)CC1CC1`, with “inactive”; and `O=C(CSc1nnc(-c2ccccc2)n1-c1ccccc1)c1ccc(F)cc1`, with “inactive”.
As to `N#Cc1c(NC(=O)CCn2cnc3ccccc3c2=O)sc2c1CCCC2`, the molecule was classed as inactive.
